This note sets out measurements from PubChem BioAssay.

Active and inactive are the calls of the source.

The test system of experiment [1] is Plasmodium falciparum Sir2 (PF13_0152, Sir2A). Put plainly: Plasmodium falciparum Sir2A binding compounds – biochemical, small-molecule microarray, 635 nm fluorescence, primary screen (AID 1098).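 Note: score merges spot fluorescence intensity with its signal-to-noise ratio.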 The settings on record: fluorescence 635 nm, higher = more signal.
Experiment [2] in a line: probe aDKK1 binding to arrayed compounds – biochemical, biotinylated probe, 635/667 nm fluorescence, primary screen (AID 1099).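 Note: score merges 667nm spot fluorescence with signal to noise across triplicate slides; reference of the scale not given here.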 To be noted: small-molecule microarray, higher = more signal.
Experiment [3] can be described thus: probe aCHRDL2 binding to arrayed compounds – biochemical, biotinylated probe, 635/667 nm fluorescence, primary screen (AID 1100). The settings on record: small-molecule microarray, higher = more signal.
The nature of experiment [4]: change in splice reporter luminescence, either direction, cell-based, HEK293, spliceosome inhibition project, primary screen (AID 1101).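 Note: HEK293 cells carrying a splicing-competent luciferase reporter gene; test concentration not given here.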 The settings on record: HEK293 splicing luciferase reporter, 24 h, higher = more signal, called active from +8 up or from −8 down. Background: Reporter assays use an easily measured gene product as a stand-in for the process of interest.

The target in experiment [5] is Fibroblast growth factor 10 (Homo sapiens) (UniProt O15520). The experiment is described as follows: compounds binding fibroblast growth factor 10 – biochemical, small-molecule microarray, 635 nm fluorescence, primary screen (AID 1102). The settings on record: FGF10 binding, fluorescence 635 nm, higher = more signal.
Experiment [6] relates to glycogen synthase kinase-3 (GSK3A per assay name; protocol says GSK3B). Put plainly: compounds binding glycogen synthase kinase-3 – biochemical, small-molecule microarray, 635 nm fluorescence, GSK3A, primary screen (AID 1103). Note: the record names both GSK3A and GSK3B. To be noted: fluorescence 635 nm, higher = more signal.
Experiment [7] concerns the target Epidermal growth factor receptor (Homo sapiens) (UniProt P00533). Put plainly: compounds binding epidermal growth factor receptor – biochemical, small-molecule microarray, 635 nm fluorescence, primary screen (AID 1104).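 Note: score merges 667 nm emission intensity with spot signal to noise over triplicate slides.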 The settings on record: EGFR binding, higher = more signal.
The target in experiment [8] is Follistatin-related protein 3 (Homo sapiens) (UniProt O95633). Put plainly: compounds binding follistatin-related protein 3 – biochemical, small-molecule microarray, 635 nm fluorescence, primary screen (AID 1105).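 Note: score merges emission near 667 nm and signal to noise per printed spot across three slides.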 To be noted: FSTL3 binding, higher = more signal.
The target in experiment [9] is Dickkopf-related protein 1 (Homo sapiens) (UniProt O94907). The experiment is described as follows: small molecules binding DKK1 protein – biochemical, small-molecule microarray, 635 nm fluorescence scan, primary screen (AID 1106).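 Note: score merges emission near 667 nm with signal to noise over three replicate slides.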 To be noted: higher = more signal.
Experiment [10] concerns Inhibin beta A chain (activin A). The experiment is described as follows: small molecules binding activin A – biochemical, small-molecule microarray, 635 nm fluorescence scan, primary screen (AID 1107).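 Note: mouse activin A protein probed at 4.33 µg/mL on printed slides; score merges bound-protein fluorescence near 667 nm with spot signal-to-noise.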 To be noted: INHBA, higher = more signal.

Chain of Follistatin-related protein 3 (Homo sapiens) (O95633 whole entry, looked up): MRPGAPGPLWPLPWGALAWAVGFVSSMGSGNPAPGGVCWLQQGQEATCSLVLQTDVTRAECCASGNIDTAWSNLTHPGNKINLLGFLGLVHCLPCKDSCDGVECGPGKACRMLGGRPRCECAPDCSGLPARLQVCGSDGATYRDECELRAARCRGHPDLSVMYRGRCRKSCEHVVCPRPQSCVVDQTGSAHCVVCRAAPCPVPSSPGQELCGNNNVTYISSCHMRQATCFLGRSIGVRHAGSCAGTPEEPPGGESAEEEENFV
Chain of Fibroblast growth factor 10 (Homo sapiens) (O15520 whole entry, looked up): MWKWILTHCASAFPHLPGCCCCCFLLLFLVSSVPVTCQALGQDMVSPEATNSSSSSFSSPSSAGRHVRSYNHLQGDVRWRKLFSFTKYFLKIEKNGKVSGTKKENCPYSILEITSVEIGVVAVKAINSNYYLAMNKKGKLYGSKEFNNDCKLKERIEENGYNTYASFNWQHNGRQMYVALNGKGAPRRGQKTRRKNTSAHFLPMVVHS
Chain of Epidermal growth factor receptor (Homo sapiens) (P00533 whole entry, looked up): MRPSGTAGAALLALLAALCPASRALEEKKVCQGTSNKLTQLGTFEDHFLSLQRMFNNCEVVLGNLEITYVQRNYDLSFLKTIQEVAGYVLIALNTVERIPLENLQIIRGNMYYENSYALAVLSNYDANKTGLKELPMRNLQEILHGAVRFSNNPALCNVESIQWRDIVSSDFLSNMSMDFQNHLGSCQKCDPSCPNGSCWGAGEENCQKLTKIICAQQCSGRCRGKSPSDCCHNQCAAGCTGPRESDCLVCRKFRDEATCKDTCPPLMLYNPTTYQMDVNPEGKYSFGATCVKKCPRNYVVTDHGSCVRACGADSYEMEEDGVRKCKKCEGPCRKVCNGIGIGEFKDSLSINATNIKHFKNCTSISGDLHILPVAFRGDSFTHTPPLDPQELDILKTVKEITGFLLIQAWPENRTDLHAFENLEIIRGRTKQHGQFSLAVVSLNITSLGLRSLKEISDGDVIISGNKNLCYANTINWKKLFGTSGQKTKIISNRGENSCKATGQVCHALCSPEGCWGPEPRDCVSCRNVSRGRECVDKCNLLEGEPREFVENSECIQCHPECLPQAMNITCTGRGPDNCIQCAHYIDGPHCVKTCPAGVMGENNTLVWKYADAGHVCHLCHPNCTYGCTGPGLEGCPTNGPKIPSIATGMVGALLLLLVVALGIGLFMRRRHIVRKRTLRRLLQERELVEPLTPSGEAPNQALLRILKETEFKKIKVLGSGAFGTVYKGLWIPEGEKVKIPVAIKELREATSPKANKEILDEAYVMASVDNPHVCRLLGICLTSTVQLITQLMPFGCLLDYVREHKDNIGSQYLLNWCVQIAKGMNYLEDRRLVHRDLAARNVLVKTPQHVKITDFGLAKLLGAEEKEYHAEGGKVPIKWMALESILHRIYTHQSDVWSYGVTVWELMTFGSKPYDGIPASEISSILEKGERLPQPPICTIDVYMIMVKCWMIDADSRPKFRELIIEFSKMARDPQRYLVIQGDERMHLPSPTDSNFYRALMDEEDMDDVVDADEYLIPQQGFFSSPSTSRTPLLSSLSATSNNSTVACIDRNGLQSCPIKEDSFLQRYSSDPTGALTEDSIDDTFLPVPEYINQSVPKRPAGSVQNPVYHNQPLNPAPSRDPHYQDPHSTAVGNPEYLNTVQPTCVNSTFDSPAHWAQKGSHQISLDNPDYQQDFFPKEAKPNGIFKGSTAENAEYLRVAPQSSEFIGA
Chain of Dickkopf-related protein 1 (Homo sapiens) (O94907 whole entry, looked up): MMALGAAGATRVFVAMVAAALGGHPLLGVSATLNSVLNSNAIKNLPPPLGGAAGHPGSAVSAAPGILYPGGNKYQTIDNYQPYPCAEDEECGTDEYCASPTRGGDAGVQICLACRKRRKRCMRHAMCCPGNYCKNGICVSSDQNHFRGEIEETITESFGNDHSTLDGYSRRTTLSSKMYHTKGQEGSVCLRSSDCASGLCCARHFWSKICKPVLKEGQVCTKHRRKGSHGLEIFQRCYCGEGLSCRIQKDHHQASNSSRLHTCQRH

Consider `C=CCNC(=O)[C@H]1[C@@H]2C(=O)O[C@@H](c3ccccc3)[C@@H](c3ccccc3)N2[C@@H](c2ccc(OCCO)cc2)[C@]12C(=O)N(C(=O)OCCOC)c1ccccc12`, for which the composite z-score turned out to be 1.57 in experiment [1]; 0.192 in experiment [2]; 0.299 in experiment [3]; 0.942 in [5]; 1.31 in experiment [6]; 0.461 in [7]. The composite z-score in experiment [8] came to 1.25; in experiment [9], 0.497; in experiment [10] it was 0.247. The z-score in experiment [4] was -1.04 (inactive).
In the case of `O=C(c1ccccc1)N1Cc2ccccc2[C@@H]2OC(c3ccc(OCCCO)cc3)=N[C@]2(Cc2ccccc2)C1=O`, the composite z-score in [1] came to 1.35; in experiment [2], 0.114; in [3], 0.431; in experiment [5] it was 1.24; in experiment [6] it was 1.33; in experiment [7] it was 0.444. Also, the composite z-score is 1.03 in [8], 0.0731 in experiment [9] and 0.3 in [10]. Also, the z-score in [4] was -0.0808 (inactive).
Consider `[N-]=[N+]=Nc1ccccc1C[C@@]1(C(=O)NCCN2CCOCC2)N=C(c2ccc(OCCCO)cc2)O[C@@H]1c1ccccc1`, for which the composite z-score in [1] worked out at 1.57; in experiment [2], 0.532; in experiment [3] it was 0.915; in [5], 1.35; in experiment [6] it was 1.29; in experiment [7] it was 0.245. The composite z-score was 1.21 in [8], 0.461 in [9] and 0.847 in [10]. Further, the z-score in experiment [4] was -0.724 (inactive).
Turning to `N#Cc1ccc(NN2C(C(O)c3c(F)cccc3Cl)C=CC3C(=O)N(c4ccccc4)C(=O)C32)cc1` (stereo not given), the composite z-score in [1] is 1.08; in experiment [2], 1.42; in experiment [3] it was 1.19; in experiment [5] it was 0.922; in experiment [6], 0.943; in [7], 0.143. For the same compound, the composite z-score is 1.12 in [8], 0.125 in experiment [9] and 0.5 in experiment [10]. Also, the z-score in experiment [4] is 0.615 (inactive).
Consider `CC(C)N1C(=O)c2ccccc2[C@](C)(C(=O)NCc2ccccc2)[C@@H]1c1ccc(CO)cc1`, for which the composite z-score in experiment [1] was 0.758; in [2] it was 0.234; in experiment [3], 0.849; in [5] it was -0.44; in experiment [6], -0.329; in experiment [7], -0.587. Also, the composite z-score in [8] was -0.615; in experiment [9], -1.16; in [10], 0.288. Besides, the z-score in [4] was 0.0799 (inactive).
Take `O=C1OCCC/C=C\[C@H]2OC34C=CCN(Cn5nnc6ccccc65)C(=O)[C@H]3N(CCCCCCO)C(=O)[C@@H]4C12` (stereo not given in full): the composite z-score was 1.53 in experiment [1]; -0.234 in experiment [2]; 0.489 in [3]; -1.41 in [5]; -0.662 in [6]; -0.636 in experiment [7]. Also, the composite z-score in experiment [8] is -0.321; in experiment [9], -0.774; in experiment [10], 1.12. In addition, the z-score in [4] is -1.57 (inactive).
Turning to `C=CCOC(=O)[C@H]1[C@@H]2C(=O)O[C@@H](c3ccccc3)[C@@H](c3ccccc3)N2[C@@H](c2ccc(OCCOC(=O)[C@H]3C[C@H]4C(=O)N[C@@H](CC(C)C)C(=O)N4[C@H]3c3ccc(O)cc3)cc2)[C@]12C(=O)Nc1ccc(I)cc12`, the composite z-score in [1] was 1.5; in experiment [2], -0.271; in experiment [3], -0.3; in experiment [5], 1.4; in [6], 1.3; in experiment [7], 0.748. Also, the composite z-score in experiment [8] is 1.15; in experiment [9], 1.23; in experiment [10], 0.12. Also, the z-score in [4] was -0.281 (inactive).
As to `[N-]=[N+]=NCc1ccccc1[C@@H]1OC(c2ccc(OCCCO)cc2)=N[C@]1(CCS(=O)(=O)c1ccccc1)C(=O)NCc1ccccc1`, the composite z-score was 1.54 in experiment [1]; 1.14 in [2]; 0.993 in [3]; 1.25 in experiment [5]; 1.26 in experiment [6]; 0.274 in experiment [7]. The composite z-score in experiment [8] amounted to 0.869; in [9], 0.494; in experiment [10] it was 1.07. Besides, the z-score in experiment [4] is -0.392 (inactive).
Take `CCCC[C@H]1OB(O)C[C@H]2C1=C(COc1ccccc1)C[C@H]1C(=O)N(C)C(=O)[C@H]12`: the composite z-score in experiment [1] was -0.328; in experiment [2] it was 0.0763; in experiment [3], -0.442; in experiment [5] it was 0.429; in experiment [6], -0.0785; in experiment [7] it was 0.447. For the same compound, the composite z-score worked out at 0.43 in experiment [8], 0.439 in [9] and 0.741 in experiment [10]. Further, the z-score in [4] is 0.377 (inactive).
For `CCOC(=O)C[C@H]1[C@H](OC(=O)Cc2ccc3c(c2)OCO3)[C@@H](NC(=O)c2ccc(-c3ccccc3)cc2)c2cc(OCCCO)ccc2N1C(=O)Cc1ccc(OC)cc1`, the composite z-score in experiment [1] is 0.489; in [2], 0.55; in experiment [3], 0.456; in [5], 0.463; in experiment [6], 0.116; in experiment [7], -0.0154. Moreover, the composite z-score is 0.543 in experiment [8], -0.0143 in [9] and 0.0884 in experiment [10]. For the same compound, the z-score in [4] is -2.01 (inactive).
As to `COCC(=C=CC[C@H](O)c1ccccc1OCCO)C[C@H](O)c1cc(Cl)cc(Cl)c1O`, the composite z-score in [1] is 0.588; in [2] it was -0.141; in [3], -0.0448; in experiment [5], 1.62; in [6] it was 0.702; in experiment [7] it was -0.0335. Moreover, the figures for the composite z-score in experiment [8], in [9] and in [10] were 0.897, -0.0154 and 0.282, respectively. Also, the z-score in experiment [4] was -0.705 (inactive).
Turning to `COc1cc2c(cc1OC)CN(C(=O)[C@H]1[C@@H]3C(=O)O[C@@H](c4ccccc4)[C@@H](c4ccccc4)N3[C@@H](c3ccc(O)cc3)[C@]13C(=O)Nc1ccc(C#CC4=CCCCC4)cc13)CC2`, the composite z-score in experiment [1] was determined as 1.32; in experiment [2], 0.817; in experiment [3], 0.785; in experiment [5], 1.14; in [6] it was 1.29; in [7], 0.405. Moreover, the figures for the composite z-score in experiment [8], in experiment [9] and in experiment [10] were 1.43, 0.779 and -0.301, respectively. Moreover, in experiment [4], the z-score is -0.58 (inactive).
For `CCCCN1CC=CC23O[C@@H]4C=CCOC(=O)[C@@H]4[C@H]2C(=O)N(CCCCCO)[C@@H]3C1=O` (stereo not given in full), the composite z-score was 1.15 in experiment [1]; -0.159 in [2]; 0.641 in experiment [3]; -0.828 in [5]; -0.656 in experiment [6]; -0.945 in experiment [7]. The composite z-score was -1.39 in experiment [8], -1.03 in [9] and -0.0355 in experiment [10]. Besides, in experiment [4], the z-score was -0.248 (inactive).
Regarding `COC(=O)[C@@]1(Cc2ccccc2)[C@H]2c3cc(C(=O)N4CCCC4)n(CC4CC4)c3C[C@H]2CN1C(=O)c1ccccc1`, the composite z-score amounted to 1.23 in [1]; 1.48 in experiment [2]; 1.16 in experiment [3]; 0.596 in experiment [5]; 1.29 in experiment [6]; 0.436 in [7]. Also, the figures for the composite z-score in experiment [8], in experiment [9] and in [10] were 1.17, -0.23 and 1.16, respectively. The z-score in [4] is -2.08 (inactive).
